Compounds without any hit were thinned out: in the full panel of roughly 79,000, 15% have a hit. Calls of active or inactive are those of the source. No stated cut-off is given here; in the data, active means growth inhibition above about 70%; inactive means the rest.
Assay: NCI Yeast Anticancer Drug Screen. Data for the rad50 strain (AID 155);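 further: 0% = growth of vehicle-only cultures of the same strain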
Settings: S. cerevisiae rad50 strain growth inhibition; at 50.0 µM; stronger effect = higher value
Outline: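 DNA repair mutant yeast, compound exposure, growth read-out; inhibition is taken relative to vehicle.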

Row | SMILES | growth inhibition
1 | CC(C)=CCNc1nc(Cl)nc2nc[nH]c12 | -28.1% (inactive)
2 | BrC1CC2CCCCC2CC1Br (stereo not given) | -1.45% (inactive)
3 | CC(C)OC(=O)C1CCC(=O)N1 (stereo not given) | 12.1% (inactive)
4 | COc1cc(O)c2c(c1)C(=O)c1cc(C)cc(O)c1C2=O | -15.1% (inactive)
5 | CC(=O)Oc1cc2oc([O-])c[n+]2c2ccccc12 | 28.6% (inactive)
6 | CCc1ccc2[nH]nc(CCC(=O)O)c(=O)c2c1 | -1.5% (inactive)
7 | O=c1c(Cl)cc(Cl)cn1S(=O)(=O)c1ccc([N+](=O)[O-])cc1 | 99.1% (active)
8 | O=[N+]([O-])c1cc(O)ccc1O | 5.4% (inactive)
9 | CCCCC(CC)COCCC(=O)O (stereo not given) | -9.55% (inactive)
10 | CC(CC(=N)N)NC(=O)C1CCC(N)=N1 (stereo not given) | 6% (inactive)
11 | CCCCC(=O)N1SC(NC(=O)OC)=Nc2ccccc21 | 61% (inactive)
12 | COc1ccc(/C=C2/C(=O)N(c3ccccc3)N=C2C)cc1 | 22.2% (inactive)
13 | CCOC(=O)c1ccc(C#N)cc1 | -8% (inactive)
14 | Cc1ccc(NC(=O)C2CCN(C)CC2)cc1 | -14.3% (inactive)
15 | CCC(O)(C#CCl)CC | 11.6% (inactive)
16 | COc1ccc2c(c1)CC1(CC2)CCN(CCCN(C)C)CC1 | -32.3% (inactive)
17 | O=C(CCCc1ccc([N+](=O)[O-])cc1)c1ccccc1 | -5.85% (inactive)
18 | Cc1cc(C)c(/C=N/NC(=O)NN)c(C)c1 | -16.7% (inactive)
19 | CC(=O)N(C)c1ccc(N)cc1 | 33.5% (inactive)
20 | COc1cc(-c2ccc(N=Nc3ccc(N)nc3N)c(OC)c2)ccc1N=Nc1ccc(N)nc1N | 6.9% (inactive)

Row | SMILES | growth inhibition
21 | CCCCCCC(O)CCCCCCCCCCCO (stereo not given) | 41.5% (inactive)
22 | C=C(C)CCC[C@@H](C)C1CCC2(C)[C@@H]3CCC4C(C)(C)[C@@H](O)CC[C@@]45C[C@@]35CC[C@]12C (stereo not given in full) | 31.1% (inactive)
23 | OC(c1cc(-c2ccccc2)nc2c1ccc1ccccc12)C1CCCCN1 (stereo not given) | 32.5% (inactive)
24 | COc1ccc2c(c1)C(=O)[C@@](Nc1ccc(C=O)cc1)(OC)[C@@](OC)(c1ccc([N+](=O)[O-])cc1)O2 | 9.3% (inactive)
25 | CC(C)C1CCC(=O)CC1 | 9.9% (inactive)
26 | CN(C)S(=O)(=O)N1CCCc2ccccc21 | 3.4% (inactive)
27 | CCC(O)(c1ccc(OC)cc1)C(O)(CC)c1ccc(OC)cc1 (stereo not given) | 9.2% (inactive)
28 | CN1C(c2ccccc2)=C(C#N)C(=O)CC(c2ccc(Cl)cc2)N1C (stereo not given) | -7.75% (inactive)
29 | ClC(c1ccccc1)c1cccc2ccccc12 (stereo not given) | 30.6% (inactive)
30 | CCCCCCCCC(=O)OCC(=O)c1ccc(-c2ccccc2)cc1 | 10.8% (inactive)
31 | Nc1nc(N)c2c(n1)CCC(CNc1ccc(C(=O)NC(CCC(=O)O)C(=O)O)cc1)C2 (stereo not given) | 23.6% (inactive)
32 | CCCCOC(=O)C1(C(=O)OCCCC)CC1 | 14.8% (inactive)
33 | N#CCc1ccc(-c2ccccc2)cc1 | -2.75% (inactive)
34 | CC(C)NCc1ccccc1Sc1ccccc1CNC(C)C | 22.1% (inactive)
35 | C/C(=N/NC(N)=O)C1CCC(C)CC1 (stereo not given) | 39% (inactive)
36 | C=CCCCCCCCCC(=O)NCC1CC1 | -10.8% (inactive)
37 | Nc1ncnc2c1ncn2C1C=CC(COS(N)(=O)=O)C1 (stereo not given) | 13.2% (inactive)
38 | CCCCCCCCCCCCCCCCS(=O)(=O)N/N=C(/C)N(C)c1ccc(OC)cc1 | -15.4% (inactive)
39 | Cc1onc(-c2c(F)cccc2Cl)c1C(=O)OCc1c(F)cccc1Cl | 6.8% (inactive)
40 | CC(C)CC(CC(C)C)=NNC(N)=O | 17.3% (inactive)

Reference: PubChem BioAssay (NCI)
